Measured values published in PubChem BioAssay (NCI).
About 79,000 compounds went through this panel and 15% of them were active in at least one assay; those are over-represented in the sample as a whole. Values without a mark were called inactive. The source made the active and inactive calls. No stated cut-off is given here; in the data, active means growth inhibition above about 70%; inactive means the rest.

Assay: NCI Yeast Anticancer Drug Screen. Data for the rad14 strain (AID 159);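 further: 0% = growth of vehicle-treated control cultures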
Settings: S. cerevisiae rad14 strain growth inhibition, hits give high values
Method: Growth inhibition of yeast strains with defined genetic alterations is measured as a screen for potential anti-cancer activity. Selected strains with alterations in DNA damage repair or cell cycle control were exposed to compounds and growth inhibition was measured relative to vehicle treated controls. The strain used in this assay is rad14

c1cc(-c2sc(-c3ccncc3)c(-c3ccncc3)c2-c2ccncc2)ccn1
growth inhibition (at 1.2 µM): 3%
growth inhibition (at 3.7 µM): -4%
growth inhibition (at 11.0 µM): 5%
growth inhibition (at 33.0 µM): 26%
growth inhibition (at 100.0 µM): 75% (active)

O=C(NNc1ccccc1)C(CCCCNS(=O)(=O)Cc1ccccc1)NS(=O)(=O)Cc1ccccc1 (stereo not given)
growth inhibition (at 1.2 µM): 0%
growth inhibition (at 3.7 µM): 1%
growth inhibition (at 11.0 µM): 3%
growth inhibition (at 33.0 µM): 13%
growth inhibition (at 100.0 µM): 18%

Cc1ccc(S(=O)(=O)Nc2cccc3cccnc23)cc1
growth inhibition (at 1.2 µM): -19%
growth inhibition (at 3.7 µM): -16%
growth inhibition (at 11.0 µM): 16%
growth inhibition (at 33.0 µM): 72% (active)
growth inhibition (at 100.0 µM): 56%

O=S(=O)(c1cccc(C(F)(F)F)c1)N1c2ccccc2-n2cccc2C1c1cccnc1 (stereo not given)
growth inhibition (at 1.2 µM): -51%
growth inhibition (at 3.7 µM): -17%
growth inhibition (at 11.0 µM): 73% (active)
growth inhibition (at 33.0 µM): 94% (active)
growth inhibition (at 100.0 µM): 89% (active)

CCOP(=O)(OCC)/C(C#N)=C/c1ccc(-c2ccc(F)cc2F)o1
growth inhibition (at 1.2 µM): -1%
growth inhibition (at 3.7 µM): -1%
growth inhibition (at 11.0 µM): -2%
growth inhibition (at 33.0 µM): -3%
growth inhibition (at 100.0 µM): 1%

CCC(C)(C)c1ccc(Oc2ccccc2)c(N)c1
growth inhibition (at 1.2 µM): -2%
growth inhibition (at 3.7 µM): 13%
growth inhibition (at 11.0 µM): 97% (active)
growth inhibition (at 33.0 µM): 99% (active)
growth inhibition (at 100.0 µM): 99% (active)

CC1(C)OC(=O)C(=Cc2ccc([N+](=O)[O-])s2)C(=O)O1
growth inhibition (at 1.2 µM): -12%
growth inhibition (at 3.7 µM): -5%
growth inhibition (at 11.0 µM): 2%
growth inhibition (at 33.0 µM): 9%
growth inhibition (at 100.0 µM): 99% (active)

CCOC(=O)/C(=C\c1ccc(F)cc1)C(C)=O
growth inhibition (at 1.2 µM): -11%
growth inhibition (at 3.7 µM): -4%
growth inhibition (at 11.0 µM): 61%
growth inhibition (at 33.0 µM): 95% (active)
growth inhibition (at 100.0 µM): 97% (active)
